Screening results (PubChem BioAssay)
Only a selection was taken, and hits are over-represented in it overall.
CBX7 inh = CBX7 inhibition, primary AlphaScreen. AlphaScreen His6-CBX7 / biotin-H3K27me3 peptide binding; hits give low values. 66,000 tested, 1.1% active. normalised signal (fraction of DMSO) (concentration not given with the values); in the data active = normalised signal below about 0.5
Target sequence (O95931 whole entry, looked up): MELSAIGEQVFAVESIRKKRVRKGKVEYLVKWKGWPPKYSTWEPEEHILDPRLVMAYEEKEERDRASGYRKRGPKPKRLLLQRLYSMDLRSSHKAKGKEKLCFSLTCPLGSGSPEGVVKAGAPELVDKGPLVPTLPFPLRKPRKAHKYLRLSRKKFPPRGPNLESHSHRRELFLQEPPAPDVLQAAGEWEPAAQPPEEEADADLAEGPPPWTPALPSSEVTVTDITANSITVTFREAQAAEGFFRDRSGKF
Of the large screens only hits and unclear results are named; the others gave an inactive call.

CC1N=C(c2ccccc2F)c2cc(Cl)ccc2N(CC(=O)Nc2ccc(N(C)C)cc2)C1=O (stereo not given)	CBX7 inh 0.27
Cc1ccc(NC(=O)CN2C(=O)C(C)N=C(c3ccccc3F)c3cc(Cl)ccc32)cc1C (stereo not given)	none
COC(=O)c1ccc2c(c1)N=C(Cl)c1ccccc1S2	none
CC1N=C(c2ccccc2)c2ccccc2N(CC(=O)NCc2ccccc2)C1=O (stereo not given)	none
O=C(c1ccccc1)c1cc(Br)ccc1NC(=O)c1c(F)cccc1F	none
COc1cc2c(cc1OC)C(C(=O)Nc1ccc(F)cc1F)C1CCCCN1C2=O (stereo not given)	none
O=c1c2ccccc2nc(/C=C\c2cccc(C(F)(F)F)c2)n1-c1cccc(F)c1	none
CNc1ccc(C)cc1C(=O)c1cccc(Br)c1	CBX7 inh 0.42
COc1ccc2[nH]c(C)c(CCNCC(C)(C)C)c2c1	none
CC(=O)N1CC(=O)Nc2ccc(F)cc2C1c1ccc(F)cc1 (stereo not given)	none
O=c1c2ccccc2nc(/C=C\c2ccc(F)cc2)n1-c1cccc(C(F)(F)F)c1	none
CCC(=O)N1N=C2C3CCN(CC3)C2C1c1cccc(OC)c1 (stereo not given)	none
CCCCCC(C)C(C)c1cc(OC)c2c(c1)OC(C)(C)C1=C2CN(CC(N)=O)CC1 (stereo not given)	CBX7 inh 0.38
CCc1cccc(NC(=O)CN2CC(c3ccccc3)CC2=O)c1 (stereo not given)	none
CCOC(=O)C1(c2ccccc2)CCN(CC(=O)Nc2cccc(Cl)c2)CC1	CBX7 inh 0.35
O=C1CN=C(c2ccccc2)c2ccccc2N1Cc1ccc(F)cc1Cl	none
COc1ccc2[nH]c(C)c(CCNCc3cccc4ccccc34)c2c1	none
C#CCN1CCC2=C(C1)c1c(O)cc(C(C)C(C)CCCCC)cc1OC2(C)C (stereo not given)	none
CCOC(=O)C1(c2ccccc2)CCN(CC(=O)Nc2cc(Cl)ccc2OC)CC1	none
CCOC(=O)C1(c2ccccc2)CCN(CC(=O)Nc2ccc(F)cc2)CC1	none
COc1ccc(-n2nnnc2C2(NCCc3c(C)[nH]c4c(Cl)c(Cl)ccc34)CCCCC2)cc1	none
COc1ccc2[nH]c(C)c(CCNCc3ccc(C#N)cc3)c2c1	CBX7 inh 0.26
CNc1ccc(Br)cc1C(=O)c1ccccc1Cl	none
CC1N=C(c2ccccc2)c2cc(Cl)ccc2N(CC(=O)Nc2ccc(N(C)C)cc2)C1=O (stereo not given)	none
O=C(CN1C(=O)CN=C(c2ccccc2)c2ccccc21)Nc1ccc(F)c(Cl)c1	none
